The campaign covered roughly 5,500 compounds. About 2,000 (36%) were called active. Not shown: some 18% with an inconclusive outcome. Rule as the data show it: active = normalized growth mostly below about 0.91 (no sharp cut-off); inconclusive = no clear call, values can overlap the other calls; inactive = mostly above about 0.92. This is one part of the list.
Assay: chemical genetic growth profiling, strain panel (AID 1159580);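 also: tested at 20 µM; growth read once vehicle control cultures reached saturation at 30 °C; 1 = growth at the plate median or of vehicle wells; lower values mean less growth of the strain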
Settings: growth OD

Measured: normalized growth

CCCN(CCC)S(=O)(=O)c1ccc(C(=O)NCC(=O)O)cc1
inactive: S. cerevisiae deletion strains, locus YAL013W, strain DEP1, stronger effect = lower value 1.01 | S. cerevisiae deletion strains, locus YBR229C, strain ROT2, stronger effect = lower value 1 | S. cerevisiae deletion strains, locus YDL101C, strain DUN1, stronger effect = lower value 1 | S. cerevisiae deletion strains, locus YDL134C, strain PPH21, stronger effect = lower value 0.996 | S. cerevisiae deletion strains, locus YDR150W, strain NUM1, stronger effect = lower value 0.907 | S. cerevisiae deletion strains, locus YEL061C, strain CIN8, stronger effect = lower value 1.02 | S. cerevisiae deletion strains, locus YGR078C, strain PAC10, stronger effect = lower value 0.998 | S. cerevisiae deletion strains, locus YHR030C, strain SLT2, stronger effect = lower value 1.03 | S. cerevisiae deletion strains, locus YHR087W, strain rtc3, stronger effect = lower value 1.02 | S. cerevisiae deletion strains, locus YJR043C, strain POL32, stronger effect = lower value 0.996 | S. cerevisiae deletion strains, locus YJR075W, strain HOC1, stronger effect = lower value 1.02 | S. cerevisiae deletion strains, locus YKL190W, strain CNB1, stronger effect = lower value 0.996 | S. cerevisiae deletion strains, locus YLR039C, strain RIC1, stronger effect = lower value 0.993 | S. cerevisiae deletion strains, locus YLR058C, strain SHM2 (second series), stronger effect = lower value 1.01 | S. cerevisiae deletion strains, locus YLR085C, strain ARP6, stronger effect = lower value 0.984 | S. cerevisiae deletion strains, locus YLR262C, strain YPT6, stronger effect = lower value 1.01 | S. cerevisiae deletion strains, locus YML094W, strain GIM5, stronger effect = lower value 1 | S. cerevisiae deletion strains, locus YMR219W, strain ESC1, stronger effect = lower value 1 | S. cerevisiae deletion strains, locus YMR263W, strain SAP30, stronger effect = lower value 0.989 | S. cerevisiae deletion strains, locus YNL153C, strain GIM3, stronger effect = lower value 1 | S. cerevisiae deletion strains, locus YNL298W, strain CLA4 (second series), stronger effect = lower value 1.02 | S. cerevisiae deletion strains, locus YNL322C, strain KRE1, stronger effect = lower value 1.01 | S. cerevisiae deletion strains, locus YNR030W, strain Alg12, stronger effect = lower value 1.01 | S. cerevisiae deletion strains, locus YPL055C, strain LGE1, stronger effect = lower value 1.02 | S. cerevisiae deletion strains, locus YPL241C, strain CIN2, stronger effect = lower value 1 | S. cerevisiae deletion strains, locus YPR135W, strain CTF4, stronger effect = lower value 1.01 | S. cerevisiae strains, strain wild type, stronger effect = lower value 1.01
